# Results from PubChem BioAssay (NCI).
# Compounds without any hit were thinned out: in the full panel of roughly 79,000, 15% have a hit. Values without a mark were called inactive. Activity calls are given as the source filed them. No stated cut-off is given here; in the data, active means growth inhibition above about 70%; inactive means the rest. Where a SMILES comes first, the peptide text is derived from it. Bridges are numbered along the chain shown (N, C = ends). [ ]: non-standard residue; d: D form. The star is where a group is joined. Cbz = O=C(OCc1ccccc1)*; Nva = CCC[CH](N)C(=O)O
# Experiments:
# [1] = NCI Yeast Anticancer Drug Screen. Data for the rad50 strain (AID 155);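 further: 0% = growth of vehicle-only cultures of the same strain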; settings: S. cerevisiae rad50 strain growth inhibition; at 50.0 µM; hits give high values
# How it was run: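 Compounds were tested on a yeast strain with an engineered DNA damage repair alteration; the reported value is growth inhibition normalised to vehicle treatment.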
# [2] = NCI Yeast Anticancer Drug Screen. Data for the mec2-1 strain (AID 157); settings: S. cerevisiae mec2-1 strain, at 50.0 µM, hits give high values
# How it was run: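 Strain: mec2-1 (DNA repair/cell cycle alteration). Compound exposure, then growth measured; inhibition expressed relative to vehicle.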
# [3] = NCI Yeast Anticancer Drug Screen. Data for the sgs1 mgt1 strain (AID 161);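 further: 0% = growth of cultures given vehicle only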; settings: S. cerevisiae sgs1 mgt1 strain, at 50.0 µM, hits give high values
# How it was run: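 Test agents were incubated with a DNA-repair-mutant yeast strain. Growth was then read and compared against vehicle-treated controls.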
# [4] = NCI Yeast Anticancer Drug Screen. Data for the cln2 rad14 strain (AID 165);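 further: 0% = growth equal to vehicle treated cultures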; settings: S. cerevisiae cln2 rad14 strain, at 50.0 µM, hits give high values
# How it was run: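 Compounds are applied to the cln2 rad14 yeast strain, and growth is then compared with that of vehicle-treated cultures to give inhibition.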
# [5] = NCI Yeast Anticancer Drug Screen. Data for the bub3 strain (AID 167); settings: S. cerevisiae bub3 mutant strain, at 50.0 µM, hits give high values
# How it was run: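 Growth of a checkpoint-deficient yeast mutant is measured after compound exposure. Values represent inhibition relative to vehicle.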
# [6] = NCI Yeast Anticancer Drug Screen. Data for the mlh1 rad18 strain (AID 175); settings: S. cerevisiae mlh1 rad18 strain growth inhibition; at 50.0 µM; hits give high values
# How it was run: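 Read-out is yeast growth inhibition, calculated against vehicle-only controls. The compound was applied to a strain engineered with DNA damage repair alterations.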
SMILES,growth inhibition [1],growth inhibition [2],growth inhibition [3],growth inhibition [4],growth inhibition [5],growth inhibition [6]
O=[N+]([O-])c1ccc(C2NC(c3ccccc3)c3c(ccc4ccccc34)O2)cc1 (stereo not drawn),41%,2.75%,23.8%,-1.35%,-0.25%,4.3%
O=C(O)/C(=C\c1ccccc1[N+](=O)[O-])c1ccccc1,35.3%,-3.05%,7.45%,-30.9%,-1.45%,47.4%
CCOC(=O)C(NC(=O)Cc1ccccc1)C1NC(C(=O)O)CS1 (stereo not drawn),19.9%,1.8%,3.2%,-14.8%,-1.05%,-13.8%
CCN(CC)CCOC(=O)OCCN(CC)CC,-13.5%,-12.1%,-7.3%,4.45%,17.9%,-38.8%
C=C1[C@H](OCC(C)C)[C@@H](OC(=O)C(C)CC)[C@@H](O)C(C)(C)/C=C/[C@H](C)C(=O)[C@@]2(O)C[C@H](C)[C@H](O)[C@@H]2[C@H]1OC(=O)C(C)CC (stereo partly drawn),47%,46.6%,75.2% (active),69.3%,73.7% (active),58.1%
COc1cc(C=C2C(=O)NC(=O)NC2=O)ccc1OCc1ccccc1,-0.15%,-1.5%,-1.1%,3.3%,-22.3%,-42.6%
Cc1ccc(NC2C=C(c3ccccc3)Oc3ccccc32)c(C)c1 (stereo not drawn),20.1%,-3.7%,20.9%,-3.25%,14.1%,8.45%
CCCCCCCC/C=C/CCCCCCCC(=O)OCC(C)(C)N1C(=O)CCC1=O,-11.2%,-20.4%,-12.6%,-11.2%,-3.45%,-7.3%
Brc1cccc(C2SCc3nc4ccccc4n32)c1 (stereo not drawn),33%,16.9%,37.2%,19.9%,19.2%,21.4%
COc1ccc2cc(OC)ccc2c1,4.95%,-14.6%,-1.15%,22%,1.5%,14%
COC(=O)c1cc(=O)c2c(=O)[nH]c(=O)[nH]c2[nH]1,-3.65%,-1.25%,2%,-26.8%,-8.6%,3.65%
O=C(CBr)c1ccc(S(=O)(=O)c2ccccc2)cc1,67.3%,92.7% (active),85% (active),27.9%,72.2% (active),78.3% (active)
O=C(O)/C=C(/Oc1ccccc1)c1ccccc1,-12.3%,-7.7%,-7.95%,-8.7%,-19.8%,-3.55%
NCOC(=O)Cc1ccc(Br)cc1,14.8%,6.65%,-0.35%,-2.55%,4.15%,18.6%
COC(=O)CC1C2(C)C3=C(C)C(c4ccoc4)CC3OC2C2OC(=O)C3(C)C=CC(=O)C1(C)C23 (stereo not drawn),85% (active),84.2% (active),79.2% (active),81% (active),82% (active),90.3% (active)
C/C(=N\NS(=O)(=O)c1ccc(N)cc1)c1ccc(C)cc1C,-12.9%,-19.6%,0.8%,-5.25%,-28.6%,-16.5%
Fc1ccc(N=Cc2ccc(C=Nc3ccc(F)cc3)cc2)cc1,20.9%,30.1%,18.7%,10.2%,38%,27.2%
Cc1cc2nc(C(O)C(O)C(O)C(O)c3nc4cc(C)c(C)cc4[nH]3)[nH]c2cc1C (stereo not drawn),18.9%,3.35%,-9.2%,-1.2%,-8.65%,-0.85%
O=C(NNC(=S)Nc1ccc(Cl)cc1)C12CC3CC(CC(C3)C1)C2,-9.4%,6.15%,-4.15%,17.4%,30.8%,8.7%

SMILES,growth inhibition [1],growth inhibition [2],growth inhibition [3],growth inhibition [4],growth inhibition [5],growth inhibition [6]
Oc1ccc2ccccc2c1C(c1cccc2ccccc12)N1CCCCC1 (stereo not drawn),16.1%,1.4%,9.7%,3.2%,16.1%,53.8%
CCOC(=O)C1CSSCC(N)C(=O)N1 (stereo not drawn) (H-Cys-Cys-OEt; disulfide 1-2; configuration not given here),5.65%,-1.25%,-11.6%,-48.8%,-11.6%,4.7%
CNc1c(F)cc(C(=O)O)cc1F,-8.35%,4.5%,-0.25%,-16.4%,-32.6%,2.15%
COc1c2c(c(OC)c(C(C)=O)c1OC(=O)c1ccccc1)CCO2,1%,-14.4%,11.4%,11.8%,0.05%,15.6%
CCCCCc1nnc2n1N=C(c1ccc(Cl)cc1)CS2,-26.6%,-13.9%,-2.5%,4.1%,-17.6%,3.5%
O=C(CN=Cc1ccccc1O)NCc1ccccn1,-10.7%,-5.9%,10.7%,10.1%,-21.9%,21.3%
CCC(c1ccc(OC)cc1)c1cc2c(cc1OCC(=O)O)OCO2 (stereo not drawn),36.6%,55.2%,57.1%,53.9%,44.5%,65.5%
O=C1CCC(c2ccccc2)(C2CCN(Cc3ccc(F)cc3)CC2)C(=O)N1 (stereo not drawn),-8.55%,4.85%,-5.85%,-14.8%,3.45%,4.8%
O=C(Nc1cccc(C(F)(F)F)c1)C(=O)C(C(=O)c1ccc(Cl)c(Cl)c1)C1OC(=O)c2ccccc21 (stereo not drawn),34.9%,19.2%,-1.35%,63.6%,45.4%,37.4%
CC1=C(C(=O)Nc2ccccc2C)C(c2ccc(Cl)cc2)C(C(=O)Nc2ccccc2C)=C(C)N1,-3.3%,2.6%,-5.2%,14.4%,-8%,0%
CCCC(NC(=O)OCc1ccccc1)C(=O)NC(Cc1ccc(O)cc1)C(=O)O (stereo not drawn) (Cbz-[Nva]-Tyr-OH; configuration not given here),-3.5%,-0.35%,-4.2%,7%,-16.4%,10%
CC(=O)OCc1ccc2ccccc2c1,-9.35%,-29.7%,-10.8%,-3.2%,-7.65%,-14.7%
Cc1ccc(NC(=O)CC2C(=O)Nc3ccccc3S2=O)c(C)c1 (stereo not drawn),-7.85%,-24.9%,4.45%,20.4%,15.8%,-5.55%
O=S(=O)([O-])[O-].O=c1[nH]cnc2[nH]ncc12.O=c1[nH]cnc2[nH]ncc12.[Cu+2],-22.1%,-7.95%,-47.2%,-32%,-18.7%,-18.1%
CC(C)/C(Cl)=N\OC(NC(=O)P(=O)(c1ccccc1)c1ccccc1)(C(F)(F)F)C(F)(F)F,58.5%,52.2%,50.8%,65.5%,52.4%,60.9%
Cc1nc(-c2cccnc2)sc1C(=O)/C=C/c1cccc([N+](=O)[O-])c1,27.1%,10.6%,23.9%,32.2%,5.6%,38.9%
CCN1C(=O)N(C)C(O)c2c1nc1ccccn1c2=O (stereo not drawn),-14.1%,-8.35%,-33.4%,3.65%,-15.7%,-19.6%
CCC1(CC)C(=O)N(C(=O)c2ccc(C)cc2)N(C(=O)c2ccc(C)cc2)C1=O,3.65%,-6.1%,14.6%,18.1%,2.8%,-17.3%
CC[P+]1(c2ccccc2)[C@@H](C)CC[C@@H]1C,15.1%,7.45%,12.6%,8.1%,3.75%,37.7%
